Screens as filed in PubChem BioAssay.
Many of the other results were omitted from the sample, so hits are more common in it than they were.
CD11b adhes enh = enhancers of human CD11b/CD18 binding to fibrinogen; P05107+P11215; K562 CD11b/CD18 adhesion to fibrinogen, ATPlite luminescence; activation, % at 10 µM; 93,000 compounds, 0.07% hits; AID 1499;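 active = 10 µM primary screen giving 50% or more activity, confirmed by 40% or more on retest at that dose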
E coli WT exp = growth inhibitors of E. coli BW25113 wild type. OD600 absorbance. growth inhibition, % at 100 µM. 98,000 compounds, 0.15% hits. AID 710;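 active = growth inhibition above about 50% at one test dose, limit read from the data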;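 note: growth measured after 20 h incubation at 37 °C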
CD11b adhes inh = blocks human CD11b/CD18 adhesion to fibrinogen; AID 1497; 93,000 compounds, 0.54% hits; K562 CD11b/CD18 adhesion to fibrinogen, ATPlite luminescence; Mn2+ added to activate the integrin; inhibition, % at 10 µM; P05107+P11215;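 active = primary inhibition of 50% or more at 10 µM, then 40% or more on retest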
Cav3 T inh = blocks human Cav3.2 T-type calcium channel; O95180; Cav3.2-expressing cells, Fluo-4 calcium fluorescence FDSS; stronger effect = lower value; B-score at 10 µM; 100,000 compounds, 4% hits;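 active = single-dose well whose peak fluorescence ratio is a statistical outlier from its plate by either plate-standardised score or position-corrected B-score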
Numbers without * were called inactive; . = not tested or not shown.

SMILES	CD11b adhes enh	E coli WT exp	CD11b adhes inh	Cav3 T inh
CCOc1ccccc1C(=O)OCC(=O)Nc1cc(Cl)ccc1Oc1ccccc1	6.2	.	36.6	.
Cc1cccc(-c2noc(CN(C(=O)c3c(-c4ccccc4Cl)noc3C)C(C)C)n2)c1	5.0	-14.0	6.9	-5.04*
CCn1ncc(CNC(=O)c2cccc([N+](=O)[O-])c2)c1C	-4.7	.	-3.1	.
COc1ccc(C(=O)c2c(-c3ccsc3)oc3ccc(-c4ccc(OC)cc4)cc23)cc1	.	.	.	-1.05
Cc1ccc(OCC(=O)N2N=C(C(F)(F)F)CC2(O)C(C)(C)C)cc1C (centres undefined)	-6.9	0.0	80.3*	-7.34*
CN(c1ccc(C(=O)N2CCN(Cc3ccc4c(c3)OCO4)CC2)cc1)S(=O)(=O)c1ccccc1	-3.7	-11.0	16.9	-2.28
O=C(O)CNC(=O)c1ccc(S(=O)(=O)N2CCOCC2)cc1	-4.6	1.0	-8.8	-0.0758
Cc1ccc(N(C(=O)Cc2c[nH]c3ccccc23)C(C(=O)NC2CCCCC2)c2ccco2)cc1 (centres undefined)	1.7	-12.0	-2.9	-4.82*
O=C(Nc1nccs1)c1ccc(-c2ccc(Cl)cc2Cl)o1	1.5	.	18.3	.
O=C(CSc1nnc(-c2ccccc2Cl)o1)N1CCCCC1	-2.1	8.0	13.8	-4.18*
O=C(CNS(=O)(=O)c1ccc(F)cc1)N1CCN(c2ccccc2)CC1	-1.5	5.0	12.2	0.644
Cc1ccc(C)c(-n2nnnc2SCC(=O)NCCC2=CCCCC2)c1	3.0	-11.0	-22.0	-6.96*
CCO[C@H]1OC(C(=O)N2CCN(Cc3ccc4c(c3)OCO4)CC2)=C[C@@H](c2ccc(C(F)(F)F)cc2)[C@@H]1CCCO	.	.	.	-2.14
CCn1c(=NC(=O)CSC(C)=O)sc2cc(OC)ccc21	.	2.0	.	-6.67*
CC1=CC(C)(C)N(S(=O)(=O)c2ccc(C)cc2)c2cc(C)ccc21	-4.8	-11.0	79.0*	-2.38
CC(=O)Nc1sc(N/N=C\c2ccco2)nc1-c1cccs1	1.4	.	-6.5	.
c1csc(C(c2nnnn2C2CCCC2)N2CCOCC2)c1 (centres undefined)	0.8	2.0	-2.2	-0.0759
Cc1ccc(CNC(=O)C(=O)NCC2OCCN2S(=O)(=O)c2ccc3c(c2)OCCO3)cc1 (centres undefined)	.	.	.	-4.5*
COC(=O)CN(c1nc(C)c(Br)c(OC)n1)S(=O)(=O)c1ccc(C)cc1	-1.7	-15.0	1.7	-5.48*
CCN(CC)S(=O)(=O)c1cc(NC(=O)COC(=O)CCc2nc3ccccc3s2)ccc1C	-0.7	-6.0	7.1	-4.81*
Nc1c(C(=O)c2ccc(Cl)cc2)sc2nc3c(cc12)CCC3	-5.1	.	-3.6	.
COc1cccc(-n2c(SCC(=O)Nc3nccs3)nnc2-c2ccoc2C)c1	.	.	.	-3.97*
CCN(CC)CCNC(=O)C1c2ccccc2C(=O)N(CCOC)C1c1ccc(F)cc1 (centres undefined)	-0.5	-1.0	-1.6	1.54
COc1cc(/C=C/C(=O)CC(=O)/C=C/c2ccc(O)c(OC)c2)ccc1O	.	.	.	-4.21*
COc1ccc(C(=O)NCc2ccccc2)cc1Br	0.4	.	-0.2	.
SMILES	CD11b adhes enh	E coli WT exp	CD11b adhes inh	Cav3 T inh
c1ccc(C2(CNc3ccccn3)CCCC2)cc1	2.5	12.0	-32.3	-0.55
COc1ccc(N2CCCn3c2nc2c3c(=O)n(Cc3ccc(F)cc3)c(=O)n2C)c(OC)c1	6.8	.	-22.6	.
O=C(c1cc2sccc2n1Cc1ccccc1)N1CCc2ccccc21	-0.3	-18.0	-24.1	-1.61
CCOC(=O)c1ccc(Oc2nc(N(C)C)nc(N(C)C)n2)cc1	3.4	-11.0	1.2	-2.42
CCOC(=O)Cc1nnc2c(Nc3ccc(C)cc3)nc3nonc3n12	-0.1	8.0	2.3	1.2
Cn1c(Oc2ccccc2NCc2cccc(Br)c2)cc(=O)n(C)c1=O	.	0.0	.	-8.09*
Cc1ccc(-n2c(Cc3cccn3C)nnc2SCC(=O)Nc2nnc(C)s2)cc1	-3.3	1.0	-4.3	-0.527
C=CCN(CC=C)S(=O)(=O)c1ccc(NC(=S)NC(=O)Cc2ccc(OC)cc2)cc1	.	-14.0	.	-3.77
Cc1cccc(-c2nc(CSCC(=O)N3CCN(Cc4ccc5c(c4)OCO5)CC3)c(C)o2)c1	-5.1	-10.0	81.1*	.
Cn1c(NCc2cccc(Br)c2)nc2ccccc21	4.0	18.0	-27.0	-2.55
OC(CNCc1ccc(F)cc1)(c1ccc(F)cc1)c1ccc(F)cc1	.	21.0	.	-4.17*
CCCC(c1nnnn1Cc1ccco1)N1CCN(c2cc(Cl)ccc2C)CC1 (centres undefined)	7.4	-8.0	5.6	-6.86*
CN1CCN(CC(=O)Nc2c(C(=O)C3CC3)oc3ccccc23)CC1	0.4	4.0	3.7	1.08
N#C/C(=C/c1ccc(N2CCCCCC2)o1)c1ccc(F)cc1	.	-15.0	.	-6.09*
